Screens as filed in PubChem.
ALR H2O2 inh – blocks human ALR sulfhydryl oxidase activity; P55789; purified ALR, DTT oxidation, H2O2 HRP-luminol luminescence; inhibition, % (no concentration beside the values); 3.8% of 290,000 active; AID 485317;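 active = mean replicate inhibition above about 79%, with every replicate also reaching it, limit read from the data; inconclusive = only one of the two criteria met; inactive = mean below limit and not every replicate reaching it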
Target sequence (P55789 whole entry, looked up): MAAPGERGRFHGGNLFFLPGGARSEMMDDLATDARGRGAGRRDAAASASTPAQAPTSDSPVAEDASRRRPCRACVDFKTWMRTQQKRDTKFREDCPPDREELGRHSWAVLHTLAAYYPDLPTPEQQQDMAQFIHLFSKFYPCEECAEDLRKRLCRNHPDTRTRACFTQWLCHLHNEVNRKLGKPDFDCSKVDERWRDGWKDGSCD
HDAC3 inhib – blocks human histone deacetylase 3; inhibition, % at 8.3 µM; recombinant HDAC3, fluorogenic peptide/trypsin coupled, fluorescence; AID 2718; 0.15% of 320,000 active; in the data active = inhibition above about 26%, passing the limit was not always enough; inconclusive = no clear call, values can overlap the other calls
Target sequence (O15379 whole entry, looked up): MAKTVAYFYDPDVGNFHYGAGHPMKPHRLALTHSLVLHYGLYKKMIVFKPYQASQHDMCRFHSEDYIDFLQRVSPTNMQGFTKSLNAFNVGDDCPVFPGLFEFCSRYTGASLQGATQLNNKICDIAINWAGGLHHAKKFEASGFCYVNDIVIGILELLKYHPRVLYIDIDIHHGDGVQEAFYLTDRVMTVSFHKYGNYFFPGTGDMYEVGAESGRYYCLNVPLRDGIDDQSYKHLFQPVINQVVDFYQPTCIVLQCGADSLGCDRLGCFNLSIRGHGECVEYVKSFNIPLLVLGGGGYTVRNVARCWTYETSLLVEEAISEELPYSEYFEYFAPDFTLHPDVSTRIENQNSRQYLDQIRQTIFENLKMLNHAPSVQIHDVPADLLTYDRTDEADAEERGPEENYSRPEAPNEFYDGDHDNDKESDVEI
GC-A act – GC-A (human) enzyme activation | AID 1671463 | 0.14% of 370,000 active | activation, % at 10 µM | HEK293 GC-A cells, cGMP TR-FRET, EC30 ANP; 0% at EC30 ANP, 100% saturating ANP; in the data active = activation above about 40%
GC-B act – GC-B (human) receptor activation; AID 1920062; 0.11% of 370,000 active; HEK293-GC-B cells, CNP EC30, cGMP TR-FRET; 0% at EC30 CNP, 100% saturating CNP; activation, % at 10 µM; P20594;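 active = activation at 10 µM reaching about 35% in either raw or pattern-adjusted values, limit read from the data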
Large screens that a line does not name were inactive. The full list was thinned out, with hits kept by preference.

CN1CCN(Cc2nc3ccccc3c(=O)n2Cc2nc(-c3cccc([N+](=O)[O-])c3)cs2)CC1	none (no result: ALR H2O2 inh, HDAC3 inhib)
Cc1c(NS(=O)(=O)c2cccc(C(=O)OCC(=O)c3ccc(Cl)cc3)c2)c(=O)n(-c2ccccc2)n1C	GC-A act 61 (no result: ALR H2O2 inh, HDAC3 inhib)
COc1ccc2c(c1)C=C(CN1CCN(C3CCCC3)C(CCO)C1)CO2 (centres undefined)	none
CCCCn1nc2cc(C(=O)NC3CCCc4ccccc43)ccc2c1OCC (centres undefined)	none
Nc1nc(Nc2ccc(Cl)cc2)n[nH]1	ALR H2O2 inh 99
CCCCn1c(NCc2ccc(N(C)C)cc2)nc2ccccc21	ALR H2O2 inh 88.2
CCOc1ccc(C(=O)CSCC(=O)O)cc1	ALR H2O2 inh 98
Cc1cc(NS(=O)(=O)c2ccc(Nc3nc(-c4ccc(C)c(C)c4)cs3)cc2)no1	none
COc1ccc(NC(=S)N/N=C2\CC(C)(C)Oc3ccc(O)cc32)cc1	none
CCOC(=O)C1=CCN(S(=O)(=O)c2ccc(C)cc2)C1c1cccs1 (centres undefined)	none (no result: ALR H2O2 inh, HDAC3 inhib)
Cc1cc(-c2n[nH]c(=S)n2/N=C/C(Cl)=C/c2ccccc2)n[nH]1	ALR H2O2 inh 95.6
O=C(COC(=O)CCS(=O)(=O)c1ccccc1)Nc1ccc(N2CCCCC2)cc1	none (no result: ALR H2O2 inh)
COc1cccc(/C=C2/C(=O)NN(c3ccc(F)cc3)C2=O)c1	ALR H2O2 inh inconclusive
COc1ccccc1NC(=O)c1cc2c(CO)cnc(C)c2oc1=Nc1ccc(OC)c(OC)c1	none
CCOC(=O)CNC(=O)c1cccnc1	none
COc1ccc(S(=O)(=O)Nc2cc(Sc3ncn[nH]3)c(O)cc2C)cc1	ALR H2O2 inh 98
O=C(O)c1cccc(-c2ccccc2)c1O	none (no result: ALR H2O2 inh, HDAC3 inhib)
Cc1cc(C)cc(NC(=O)CSc2nc(=O)n(CCN3CCOCC3)c3c2CCCC3)c1	none
COc1ccc(N2C(=S)NC3N2C(=S)NC3(C)c2ccccc2)cc1 (centres undefined)	ALR H2O2 inh 98
Nc1nnc(SCC(=O)Nc2cccc(S(N)(=O)=O)c2)s1	none
COc1ccc(-c2nc3cc(C)ccn3c2NCC2CCCO2)cc1OC (centres undefined)	none
CC(C)CCN1NC2(CCCC(C)C2)NC1=S (centres undefined)	none
O=C(CSc1nc2ccccc2o1)Nc1nc(-c2ccccc2)cs1	ALR H2O2 inh 99
CC1=[N+](C)N(c2ccccc2)C(=O)C1N=Cc1ccccc1Cl (centres undefined)	ALR H2O2 inh 77
COc1cc(/C=N/N2C(C)CCCC2C)cc(OC)c1O (centres undefined)	ALR H2O2 inh 100
COc1cc(/C=N/n2c(-c3n[nH]c4c3CCC4)n[nH]c2=S)ccc1O	ALR H2O2 inh 99.4
O=C(NNc1cc(Br)c(O)c(Br)c1)c1ccccc1	ALR H2O2 inh 98.7
COc1cc(/C=N/n2c(COc3ccccc3)n[nH]c2=S)cc(Br)c1O	ALR H2O2 inh 97.0
O=C(Nc1cccnc1Cl)C1=NN(c2ccccc2)C(=O)CC1	none
Cc1oc(-c2ccc(Cl)cc2)nc1CS(=O)CC(=O)NCCCN1CCOCC1 (centres undefined)	ALR H2O2 inh 98.5
Cc1nc(NC(=O)CSc2nc(N)cc(N)n2)sc1C	ALR H2O2 inh 94
Cn1c(=O)c2c(nc(NC3CCCCC3)n2Cc2ccccc2)n(C)c1=O	GC-A act 79, GC-B act 54
CN1CCCCC(NC(=O)c2cccc(F)c2)C1=O (centres undefined)	none (no result: ALR H2O2 inh, HDAC3 inhib)
CCOc1cc(CNc2cccc3[nH]c(C)nc23)ccc1OC	ALR H2O2 inh 98.3
CC1=NN(c2ccccc2)C(=O)/C1=C/C=C/C=C/N(C)C	ALR H2O2 inh 96.4
C[C@H]1O[C@@H](n2c3ccc(Cl)cc3c3ccc4c5cc(Cl)ccc5[nH]c4c32)[C@H](O)[C@H](O)[C@H]1O	none (no result: ALR H2O2 inh, HDAC3 inhib)
COCCCNC(=O)C[C@H]1C[C@@]2(C(=O)OC)C(=C[C@H](C3CCCC3)O[C@@H]2C)N(Cc2ccco2)C1=O	none (no result: ALR H2O2 inh, HDAC3 inhib)
COc1ccc(NC(=O)CN(C)C(=O)CSc2nc3ccccc3s2)cc1	ALR H2O2 inh 97.9
Cc1ccccc1Nc1c(N)c(=O)oc2ccccc12	ALR H2O2 inh 98.8
Cc1cccc(C(=O)N2CCCC(N3CCN(c4ccccc4)CC3)C2)n1 (centres undefined)	ALR H2O2 inh 98
COc1ccc(C(c2c[nH]c3ccccc23)c2c[nH]c3ccccc23)cc1O	ALR H2O2 inh 88
Cc1cccc(/C=N/n2c(C)nc3ccccc3c2=O)c1	none (no result: ALR H2O2 inh)
O=C(CSc1n[nH]c(-c2ccccc2)n1)c1ccccc1	ALR H2O2 inh 97
Cc1occc1C(=O)NNC1=CC(=O)CC(C)(C)C1	ALR H2O2 inh 89.2
O=C(N/N=C/c1ccccc1)C(=O)N/N=C/c1ccccc1	none
Cc1ccc(Sc2c([N+](=O)[O-])ncn2C)cc1	ALR H2O2 inh 98
COc1cccc(/C=N/Nc2nc3ccccc3[nH]2)c1OC	none (no result: ALR H2O2 inh)
Cc1ccc(NC(=O)CSCC(=O)Nc2ccccc2C(=O)N2CCCCC2)cc1	none (no result: ALR H2O2 inh)
O=C(Nc1ccccc1N1CCCC1)c1cccc(F)c1	ALR H2O2 inh 99
O=C(O)CCCC(=O)Nc1ccn(-c2ccccc2)n1	none
CCN1CCN(C(=O)C2CCN(S(=O)(=O)N3CCC4(CC3)OCCO4)CC2)CC1	none
CSc1nc(-c2ccc(Cl)cc2Cl)[nH]c(=O)c1C#N	ALR H2O2 inh 96
O=C(NC1=NCCS1)c1sc2cc(F)ccc2c1Cl	ALR H2O2 inh 99
O=C(c1ccccc1)c1ccccc1C(=O)c1ccccc1	none
CCOc1ccc(CN2CCC(C(=O)Nc3cccc(-c4ccn[nH]4)c3)CC2)cc1Cl	none (no result: HDAC3 inhib)
Cc1c(C(=O)NCc2ccco2)oc2ccc(Br)cc12	none (no result: ALR H2O2 inh, HDAC3 inhib)
CCOC(=O)N1CCC(N2C(=O)c3ccccc3C2Nc2ccccc2)CC1 (centres undefined)	none (no result: ALR H2O2 inh)
Cc1cc(C)n2c(SCC(=O)N(C)C3CCCCC3)nnc2n1	none (no result: GC-A act, GC-B act)
O=C(CN1CCCCC1)Nc1cc(S(=O)(=O)N2CCOCC2)ccc1N1CCCC1	none
C=CCn1c(N)cc(=O)nc1SCC(=O)Nc1ccc2ccccc2c1	ALR H2O2 inh 98.9
COc1cc(-c2noc(C)c2C(=O)NCCCN2CCOCC2)cc(OC)c1OC	none
Nc1c(/C=C2/C=CC(=O)C(O)=C2)c(=O)nc2sc(CC(=O)N3CCCC3)nn12	ALR H2O2 inh 99
S=C(c1ccc(-c2cc(Cl)ccc2Cl)o1)N1CCOCC1	GC-B act 43
CC(=O)N1CCOc2ccc(S(=O)(=O)NCc3ccc(C)cc3)cc21	none
Cc1ccccc1NC(=S)N/N=C/c1ccc(O)cc1O	ALR H2O2 inh 99
CC(C)(C)OC(=O)N1CCC(NC(=O)c2nc[nH]c2C(=O)NCC(=O)OCc2ccccc2)CC1	none (no result: ALR H2O2 inh)
COc1ccccc1N1CCN(C2CC(=O)N(c3ccc(Cl)cc3)C2=O)CC1 (centres undefined)	none (no result: ALR H2O2 inh)
CCOC(=O)Nc1sc(NS(=O)(=O)c2ccccc2)nc1C	ALR H2O2 inh 98
Cc1ccc(-c2nc3cc(C)c(Br)c(C)n3c2CC(C)(C)C)cc1	none (no result: ALR H2O2 inh, HDAC3 inhib)
Cc1ccc(CS(=O)Cc2ccc(C(=O)N3CCN(c4ccc(F)cc4)CC3)o2)cc1 (centres undefined)	none
Cc1ccc(Cn2c(=N)c(C(=O)NCC3CCCO3)cc3c(=O)n4ccccc4nc32)cc1 (centres undefined)	none
Cc1ccc(S(=O)(=O)NCC(=O)NCCc2c[nH]c3ccccc23)cc1C	none
